target: Glucocorticoid receptor (Homo sapiens) (UniProt P04150); experiment: GR-GFP Redistribution (AID 450); details: U2OS GR-GFP nuclear translocation, laser cytometry, 2 h; series mostly up to 20.6 µM
Potency is read from the fitted curve at half-maximal effect.

Chain of Glucocorticoid receptor (Homo sapiens) (P04150 whole entry, looked up): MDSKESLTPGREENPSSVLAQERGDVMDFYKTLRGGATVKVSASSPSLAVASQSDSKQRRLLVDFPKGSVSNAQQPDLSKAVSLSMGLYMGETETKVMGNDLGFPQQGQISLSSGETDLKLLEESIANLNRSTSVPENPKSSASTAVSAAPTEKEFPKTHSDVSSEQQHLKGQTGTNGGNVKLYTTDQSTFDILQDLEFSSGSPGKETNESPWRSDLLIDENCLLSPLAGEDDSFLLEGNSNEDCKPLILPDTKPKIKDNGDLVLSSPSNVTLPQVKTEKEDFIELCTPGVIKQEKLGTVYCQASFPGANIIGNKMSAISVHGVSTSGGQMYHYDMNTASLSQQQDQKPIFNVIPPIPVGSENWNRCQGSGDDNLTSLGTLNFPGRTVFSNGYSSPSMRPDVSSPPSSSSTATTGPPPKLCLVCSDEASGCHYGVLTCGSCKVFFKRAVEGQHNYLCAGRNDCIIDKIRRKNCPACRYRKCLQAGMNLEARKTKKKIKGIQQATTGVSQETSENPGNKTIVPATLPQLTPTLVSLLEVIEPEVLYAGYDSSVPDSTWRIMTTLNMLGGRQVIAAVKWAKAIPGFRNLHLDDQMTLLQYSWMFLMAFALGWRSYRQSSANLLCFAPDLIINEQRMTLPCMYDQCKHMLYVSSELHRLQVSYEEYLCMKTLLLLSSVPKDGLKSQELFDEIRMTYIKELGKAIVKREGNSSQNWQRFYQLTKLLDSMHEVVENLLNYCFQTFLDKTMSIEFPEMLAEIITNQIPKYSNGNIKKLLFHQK

Potency, inactive:
Clc1nc(-c2n[nH]nc2Cl)n[nH]1 > 20.6 µM, COc1ccc(C(O)C(CN2CCOCC2)c2ccccc2)cc1 (centres undefined) > 20.6 µM, CN(C)/C=C1\N=C(c2ccc(Cl)cc2Cl)OC1=O > 20.6 µM, N#Cc1nc(COc2ccc(Br)cc2)oc1NCCN1CCOCC1 > 20.6 µM, CCOC(=O)C(C)Oc1nc(Oc2ccccc2)nc(N(C)C)n1 (centres undefined) > 20.6 µM, CC(C)(C)C1=Nn2c(nnc2C2CCCCC2)SC1 > 20.6 µM, COc1ccc(/C(O)=C2/C(=O)C(=O)N(CCN3CCOCC3)C2c2cccnc2)cc1OC (centres undefined) > 20.6 µM, CCOC(=O)C1=C(C)NC(=O)NC1c1ccc2c(c1)OCO2 (centres undefined) > 20.6 µM, COC(=O)CC(=O)Cc1nc(N)nc(Nc2ccc(C)c(C)c2)n1 > 20.6 µM, Cc1ccc(CC2CC(=O)N(c3ccc4c(c3)OCCO4)C2=O)cc1 (centres undefined) > 20.6 µM, CN/C(=C/[N+](=O)[O-])NCCSCc1ccc(CN(C)C)o1 > 20.6 µM, CCNc1nc(NC(C)C)nc(N(C#N)C(C)C(=O)N(C)C)n1 (centres undefined) > 20.6 µM, S=c1[nH]nc(-c2ccccc2)n1Cc1ccccc1 > 20.6 µM, CCOC(=O)c1c(C)n(C)c2ccc(OC)c(NC(=O)CN3CCCCC3)c12 > 20.6 µM, COc1ccc(CCNC(=O)c2ccc(=O)[nH]n2)cc1OC > 20.6 µM, COc1ccc(OC)c(C2/C(=C(\O)c3ccc(OC)c(Cl)c3)C(=O)C(=O)N2CCN(C)C)c1 (centres undefined) > 20.6 µM, CC(C)OC(=O)[C@H]1[C@H](c2ccc(Cl)cc2)[C@@](C#N)(C(N)=O)[C@@H]2C=CC(C(N)=O)=CN21 > 20.6 µM, Cc1ccc(-c2nn(CCC(=O)NCC3CCCO3)c(=O)c3ccccc23)cc1 (centres undefined) > 20.6 µM, C=CCOc1nc2c(c(=O)n(Cc3ccc(Cl)cc3)c(=O)n2C)n1C > 20.6 µM, COc1cc(C(=O)NCC(=O)n2nc(C)cc2C)cc(OC)c1OC > 20.6 µM, CCC1(C)Cc2c(sc3nc4n(c(=O)c23)CCS4)CO1 (centres undefined) > 20.6 µM, CCOc1ccc(-n2c(SCc3ccc(C#N)cc3)nnc2-c2cccnc2)cc1 > 20.6 µM, COc1ccc(OC)c(C2NC(=O)c3sc(=S)n(-c4ccccc4)c3N2)c1 (centres undefined) > 20.6 µM, CC1CCc2cc(F)cc3c(O)c(C(=O)NCC4CCCO4)c(=O)n1c23 (centres undefined) > 20.6 µM, COC(=O)c1nn2c(C(F)(F)F)cc(-c3ccc(Br)o3)nc2c1Br > 20.6 µM, CCOc1ccc(N=C2C(=O)N(CN3CCOCC3)c3ccccc32)cc1 > 20.6 µM, O=C(Nc1nc(=O)c2ccccc2s1)c1ccccc1 > 20.6 µM, Cc1cc(N2CCN(C3CCCC3)CC2)n2c(nc3ccccc32)c1C#N > 20.6 µM, COc1ccc(C2/C(=C(/O)c3cnn(-c4ccccc4)c3C)C(=O)C(=O)N2CCN(C)C)cc1OC (centres undefined) > 20.6 µM, CC(C)C1C(C#N)=C(N)Oc2n[nH]c(C(C)(C)C)c21 (centres undefined) > 20.6 µM, COc1ccccc1NC(=O)c1c(C)cc(=O)oc1C > 20.6 µM, CCC(=O)OC1=C2C(=Nc3c(c(=O)n(C)c(=O)n3C)C2c2ccccc2)c2ccccc21 (centres undefined) > 20.6 µM, CSc1nnc(N(CCC#N)CCC#N)s1 > 20.6 µM, CCOC(=O)C1CSc2[nH]c(=O)sc2C1c1ccccc1 (centres undefined) > 20.6 µM, CNS(=O)(=O)c1cccc2nsnc12 > 20.6 µM, C1CNCCNCCNCCN1 > 20.6 µM, Cn1c(=O)c2c(nc(N3CCC(C(N)=O)CC3)n2CCSc2nc3ccccc3s2)n(C)c1=O > 20.6 µM, Cn1c(OCc2cccnc2)nc2c1c(=O)n(Cc1ccc(Cl)cc1)c(=O)n2C > 20.6 µM, Cc1nc2ccccc2cc1O > 20.6 µM
